Test results: the supplement of paper PMC10646978
± gives the standard deviation.

Tests used:
Details in all cases: modulator concentration 10 µM
[1] = test system: RAW-Dual (murine macrophage reporter line); assay: NF-kB reporter (SEAP) activity fold change vs agonist alone; higher = enhanced NF-kB activity
How it was run: (§1)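 Compound reached 10 μM final in each well by pin transfer, onto RAW-Dual murine macrophage reporter cells seeded at 50 000 per well in 384-well plates. After 1 hour at 37 °C, the cells were stimulated overnight with a PRR agonist. SEAP in the supernatant was read with QUANTI-Blue at 620 nm absorbance for NF-κB, and Lucia luciferase was read with QUANTI-Luc luminescence for IRF. Each signal was turned into fold change against the mean agonist-only control on the same plate, and two replicate plates were averaged with propagated errors.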

[2] = test system: RAW-Dual (murine macrophage reporter line); assay: IRF reporter (Lucia luciferase) activity fold change vs agonist alone; higher = enhanced IRF activity
How it was run: as §1

[3] = test system: RAW-Dual (murine macrophage reporter line); assay: viability score (confluency relative to resting cells, overnight) (fraction); higher = more viable, active = viable (0.7 or more)
How it was run: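 RAW-Dual macrophages in 384-well plates were exposed overnight to compound at 10 μM final. Confluency was imaged with IncuCyte, and two confluency masks were generated with IncuCyte software over all imaged wells. The viability score is confluency expressed relative to resting cells. Compounds were called viable if both masks exceeded 70% of resting cells.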

[4] = agonist: CpG ODN 1826 0.5 ug/mL

Row | Compound | NF-kB reporter [1, 4] | NF-kB reporter ([1]; agonist: LPS 0.1 ug/mL) | NF-kB reporter ([1]; agonist: MPLA […]) | IRF reporter ([2]; agonist: 3'3'-cGAMP 10 ug/mL) | IRF reporter ([2]; agonist: LPS 0.1 ug/mL) | IRF reporter ([2]; agonist: MPLA […]) | viability score [3]
1 | COc1cc2c(cc1OC)C1CC(=O)C(CC(C)C)CN1CC2 (stereo not drawn) | 1.09 ± 0.093 | 1.04 ± 0.076 | 0.986 ± 0.045 | 0.983 ± 0.065 | 0.933 ± 0.047 | 0.904 ± 0.073 | 0.992 (active)
2 | CC12CCC3C(CCC4CC(=O)CCC43C)C1CCC2=O (stereo not drawn) | 1.29 ± 0.32 | 1.03 ± 0.058 | 0.933 ± 0.075 | 1.04 ± 0.044 | 1.23 ± 0.18 | 1.23 ± 0.17 | 0.997 (active)
3 | O=C1CCC(=O)N1C1CC2CCC(C1)N2C(=O)Cc1cccc2ccccc12 (stereo not drawn) | 0.977 ± 0.049 | 1.12 ± 0.099 | 0.913 ± 0.11 | 1.08 ± 0.066 | 1.25 ± 0.076 | 1.16 ± 0.21 | 1.01 (active)
4 | CC(C)N(CCC(C(N)=O)(c1ccccc1)c1ccccn1)C(C)C (stereo not drawn) | 0.86 ± 0.23 | 0.945 ± 0.09 | 0.99 ± 0.067 | 0.849 ± 0.064 | 0.94 ± 0.2 | 1.12 ± 0.13 | 0.998 (active)
5 | CCC1(C)CC(=O)NC(=O)C1 | 0.907 ± 0.15 | 0.842 ± 0.14 | 0.941 ± 0.054 | 0.899 ± 0.073 | 1.02 ± 0.11 | 1.11 ± 0.16 | 0.985 (active)
6 | O=[N+]([O-])Nc1ccc(Br)cn1 | 0.998 ± 0.09 | 0.98 ± 0.096 | 0.983 ± 0.048 | 0.961 ± 0.15 | 1.09 ± 0.064 | 1.17 ± 0.095 | 0.997 (active)
7 | CCC1(c2ccccc2)C(=O)N(Cc2ccccc2)C(=O)N(Cc2ccccc2)C1=O | 0.516 ± 0.03 | 1.08 ± 0.1 | 0.967 ± 0.056 | 1.17 ± 0.093 | 1.25 ± 0.14 | 1.18 ± 0.11 | 1.01 (active)
8 | Nc1nc(N)nc(NC2CC2)n1 | 1.47 ± 0.063 | 1.15 ± 0.1 | 1.67 ± 0.39 | 0.614 ± 0.064 | 0.992 ± 0.24 | 0.892 ± 0.33 | 0.987 (active)
9 | COc1ccc(C(CN(C)C)C2(O)CCCCC2)cc1.Cl (stereo not drawn) | 1.07 ± 0.08 | 1.06 ± 0.1 | 0.971 ± 0.056 | 1.07 ± 0.22 | 0.867 ± 0.052 | 0.928 ± 0.081 | 1 (active)
10 | CC(O)(CS(=O)(=O)c1ccc(F)cc1)C(=O)Nc1ccc(C#N)c(C(F)(F)F)c1 (stereo not drawn) | 1.38 ± 0.26 | 0.966 ± 0.081 | 0.952 ± 0.053 | 0.991 ± 0.067 | 1.05 ± 0.095 | 1.23 ± 0.17 | 0.987 (active)
11 | COc1ccc(CNCCc2c[nH]c3ccccc23)cc1OC | 0.397 ± 0.056 | 0.947 ± 0.12 | 0.808 ± 0.077 | 0.763 ± 0.03 | 1.33 ± 0.26 | 1.34 ± 0.24 | 1.01 (active)
12 | CCC1(c2cccc(O)c2)CCCCN(C)C1.Cl (stereo not drawn) | 0.894 ± 0.13 | 0.99 ± 0.054 | 1 ± 0.047 | 1.08 ± 0.088 | 0.963 ± 0.043 | 0.948 ± 0.21 | 1.01 (active)
13 | CC(=O)Oc1ccc(C=Cc2cc(OC(C)=O)cc(OC(C)=O)c2)cc1 | 1.12 ± 0.069 | 1.15 ± 0.073 | 1.12 ± 0.092 | 0.87 ± 0.029 | 0.953 ± 0.088 | 0.896 ± 0.093 | 1 (active)
14 | CC(=O)OC1CN2CCC1CC2.Cl (stereo not drawn) | 0.984 ± 0.35 | 0.984 ± 0.12 | 0.971 ± 0.061 | 0.914 ± 0.052 | 0.869 ± 0.15 | 0.862 ± 0.081 | 1 (active)
